{"source": "PubChem BioAssay (Tox21)", "note": "Records with an inconclusive call do not appear. A call without a number means that no potency is given here. Calls of active or inactive are those of the source. The call rests on the fitted dose curve; in most records, active means well fitted activation curve with a large enough effect in the repeat runs; inconclusive means weak or mixed curves; inactive means flat fitted curve, though single readings scatter. Potency means the concentration at half of the fitted maximal effect.", "data": [{"assay": "A CellTox Green Cytotoxicity Assay to monitor cytotoxicity in HEK293 cells - 16 hour (AID 1224888); further: nearly all actives have a fitted effect of over 35% in size", "conditions": "CellTox Green fluorescence; series mostly up to 76.8 µM", "text": "National Center for Advancing Translational Sciences [NCATS]\nNIH Chemical Genomics Center [NCGC]\nU.S. Environmental Protection Agency [EPA]\nNational Institutes of Environmental Health Sciences [NIEHS]\nNational Toxicology Program [NTP]\nCell-based models are critical for drug discovery. Determining the natural cytotoxic effects resulting from test compounds is an essential research activity. A CellTox Green Cytotoxicity Assay to monitor cytotoxicity in real time of continues cell culture during 40 hours of the compound treatment was used to screen Tox21 10K library compounds in Hek293 cells. CellTox Green Cytotoxicity Assay is a nonlytic, homogeneous, biofluorescent method to measure cytotoxicity in cell culture after experimental manipulation. The assay system uses a proprietary asymmetric cyanine dye that is excluded from viable cells but preferentially stains the dead cell's DNA. […] Viable cells produce no appreciable increases in fluorescence. Therefore, the fluorescence signal produced by the binding interaction with dead cell DNA is proportional to cytotoxicity.\nThe mixture of Hek293 cell suspension and reagents were dispensed at 600cells/6 ul/well in 1536-well tissue culture treated black solid bottom plates using a Multidrop dispenser. After the assay plates were incubated at a 37 C/5% CO2 incubator for 5 hours, 23 nL of compounds dissolved in DMSO, positive and negative controls was transferred to the assay plate by a pintool work station. The plates were incubated at 37 C for 40 hours. The fluorescence intensity were measured at 0h, 8h, 16h, 24h, 32h and 40h time points using ViewLux plate reader during compound treatment.", "values": [{"smiles": "CC(=O)Oc1ccc([N+](=O)[O-])cc1CCl", "Potency": "inactive"}, {"smiles": "C=CC(=O)OCC1CC2CC1C1CCC(COC(=O)C=C)C21", "note": "(stereo not given)", "Potency": "inactive"}, {"smiles": "CCOC(=O)c1ccc(O)c(O)c1", "Potency": "inactive"}, {"smiles": "Cc1ccccc1N=C(N)Nc1ccccc1C", "Potency": "inactive"}, {"smiles": "COC(=O)[C@H]1[C@H]2C[C@@H]3c4[nH]c5cc(OC)ccc5c4CCN3C[C@H]2C[C@@H](OC(=O)/C=C/c2ccc(O)c(OC)c2)[C@@H]1OC", "Potency": "16.9 µM (active)"}, {"smiles": "O[C@@H]1CO[C@H]2[C@@H]1OC[C@@H]2O", "Potency": "inactive"}, {"smiles": "O=c1c(O)c(-c2ccc(O)cc2)oc2cc(O)cc(O)c12", "Potency": "inactive"}, {"smiles": "OCCOCC#CCOCCO", "Potency": "inactive"}, {"smiles": "C[C@H]1C[C@H](O)c2ccsc2S1(=O)=O", "Potency": "inactive"}, {"smiles": "CC(CC1c2ccccc2CCc2ccccc21)CN(C)C", "note": "(stereo not given)", "Potency": "inactive"}, {"smiles": "C=C/C(C)=C/C/C=C(\\C)CCC=C(C)C", "Potency": "inactive"}, {"smiles": "Cc1cccc(O)c1N", "Potency": "inactive"}, {"smiles": "CC(C)=CCC/C(C)=C/CC/C(C)=C/CCC(=O)OC/C=C(\\C)CCC=C(C)C", "Potency": "inactive"}, {"smiles": "CN1CCCC(CC2c3ccccc3Sc3ccccc32)C1", "note": "(stereo not given)", "Potency": "23.9 µM (active)"}, {"smiles": "C[C@@H](O[C@H]1OCCN(Cc2n[nH]c(=O)[nH]2)[C@H]1c1ccc(F)cc1)c1cc(C(F)(F)F)cc(C(F)(F)F)c1", "Potency": "inactive"}, {"smiles": "C=C1CCC2CC1C2(C)C", "note": "(stereo not given)", "Potency": "inactive"}, {"smiles": "Cc1ccc(Cl)c(Nc2ccccc2C(=O)O)c1Cl", "Potency": "inactive"}, {"smiles": "CCCCCCCCCCCCCCN(CCO)CCO", "Potency": "54.9 µM (active)"}, {"smiles": "O=C1c2ccccc2C(=O)C1c1nc2ccccc2c(Br)c1O", "Potency": "inactive"}, {"smiles": "CC(=O)OCC[N+](C)(C)C", "Potency": "inactive"}, {"smiles": "Cc1[nH]cnc1CN1CCc2c(c3ccccc3n2C)C1=O", "Potency": "inactive"}, {"smiles": "Clc1ccc(Nc2nnc(Cc3ccncc3)c3ccccc23)cc1", "Potency": "inactive"}, {"smiles": "CCC(C)(C)OC", "Potency": "inactive"}, {"smiles": "CC(O)c1ccccc1", "note": "(stereo not given)", "Potency": "inactive"}, {"smiles": "O=[N+]([O-])c1cc(C2CCCCC2)c(O)c([N+](=O)[O-])c1", "Potency": "inactive"}, {"smiles": "O=C1c2ccccc2C(=O)C1(O)O", "Potency": "inactive"}, {"smiles": "O=C(/C=C/c1ccccc1)OCCc1ccccc1", "Potency": "inactive"}, {"smiles": "CCCCCCCCCCC(=O)O", "Potency": "inactive"}, {"smiles": "CN1C[C@H](C(=O)N[C@]2(C)O[C@@]3(O)[C@@H]4CCCN4C(=O)[C@H](Cc4ccccc4)N3C2=O)C[C@@H]2c3cccc4[nH]cc(c34)C[C@H]21", "Potency": "inactive"}, {"smiles": "CC1(C)S[C@@H]2[C@H](NC(=O)C(c3ccccc3)S(=O)(=O)O)C(=O)N2[C@H]1C(=O)O", "note": "(stereo not given in full)", "Potency": "inactive"}, {"smiles": "CCC(C)COC(=O)CC(C)C", "note": "(stereo not given)", "Potency": "inactive"}, {"smiles": "COc1cc(N)c(Cl)cc1C(=O)NC1CCN(CCCOc2ccc(F)cc2)CC1OC", "note": "(stereo not given)", "Potency": "inactive"}, {"smiles": "O=C1NC(=O)c2cc([N+](=O)[O-])ccc21", "Potency": "inactive"}, {"smiles": "O=c1[nH]c2ccc(Cl)cc2o1", "Potency": "inactive"}, {"smiles": "OC[C@H]1O[C@@H](n2cnc3c(=S)nc[nH]c32)[C@H](O)[C@@H]1O", "Potency": "inactive"}, {"smiles": "CC(=O)Nc1cc(S(=O)(=O)O)cc2cc(S(=O)(=O)O)c(N=Nc3ccccc3)c(O)c12", "Potency": "inactive"}, {"smiles": "CC(=O)[C@H]1[C@H](C#N)C[C@H]2[C@@H]3CC=C4C[C@@H](O)CC[C@]4(C)[C@H]3CC[C@@]21C", "Potency": "inactive"}, {"smiles": "C=C(C)C(=O)OCCCCCCCCCCCCC", "Potency": "inactive"}, {"smiles": "CCCCCCC(C)(C)C(=O)O", "Potency": "inactive"}, {"smiles": "C=C1C[C@@]23CC[C@H]4[C@@](C)(CCC[C@@]4(C)C(=O)O[C@@H]4O[C@H](CO)[C@@H](O)[C@H](O)[C@H]4O)[C@@H]2CC[C@]1(O[C@@H]1O[C@H](CO)[C@@H](O)[C@H](O[C@@H]2O[C@H](CO)[C@@H](O)[C@H](O)[C@H]2O)[C@H]1O[C@@H]1O[C@H](CO)[C@@H](O)[C@H](O)[C@H]1O)C3", "Potency": "inactive"}]}]}
